Experimental data: PubChem BioAssay AID504850 (National Center for Advancing Translational Sciences (NCATS), 2011)
Out of some 2,300 compounds screened, about 1,200 (52%) were called active. Roughly 34% stayed inconclusive and do not appear here. The set was probably picked from earlier hits. This is one part of the list. A number with no mark means an inactive call. Calls come from the whole dose curve; as a rule, active = well fitted inhibition curve with a large enough effect; inconclusive = small, poorly fitted or top-dose-only effect, or effect the other way; inactive = no such curve, though single readings can be large or run the other way.

Assay: Confirmation screen for delayed death inhibitors of the malarial parasite plastid, 48 hour incubation; note: nearly all actives have a fitted effect of over 65% in size
Settings: P. falciparum-infected erythrocytes, luciferase growth; series mostly up to 28.7 µM; activity change, negative = inhibition: at the top concentration
Text: The goal of this screen is to discover new antimalarial compounds that act by inhibiting the development of the apicoplast in the malarial parasite Plasmodium falciparum. The biochemical processes that make this organelle essential for erythrocytic stage parasites are not well understood. However, antibiotics, such as azithromycin and tetracycline, which target the apicoplast translational machinery, have a potent antimalarial effect. […] We have developed a cell-based assay that measures parasite growth based on the expression of an integrated copy of a firefly luciferase reporter. To detect small molecules that cause this "delayed death phenotype, erythrocytes infected with the luciferase-expressing parasites were incubated with compounds for either one or two generations, corresponding to 48 and 96 hours, respectively. Compounds that inhibit parasite growth in the second generation, but not the first, should be enriched in antimalarials that target the apicoplast. Growth inhibition is detected by a decrease in luciferase activity. MLPCN Grant: R21 NS059500 Assay Provider: David Fidock and Eric Ekland, Columbia University Keywords: NIH Roadmap, MLPCN, MLI, MLSMR, qHTS, NCGC, qHTS, malaria, luciferase, viability
Four microliters of culture medium (RPMI 1640 with 0.5% w/v Albumax (GIBCO), 24 mM sodium bicarbonate and 10 ug/mL gentamycin) were dispensed by a Multi-drop Combi into white solid 1536-well plates (Grenier) and 23 nL compound was added by a pin tool. Four microliters of infected erythrocytes (2% hematocrit, 0.1% parasitemia final concentration) in culture medium were dispensed and the plates incubated for 48 hours at 37 C in 5% CO2. Two microliters of luciferase detection reagent was added and luminescence was detected by a ViewLux (PerkinElmer) reader.
% is set by controls: 0 for no effect and ±100 for the full control effect; potency is the fitted concentration of half-maximal effect.

SMILES	activity change, negative = inhibition [%]	Potency
CC(=O)N1CCc2cc(S(=O)(=O)NCCC(=O)N3CCN(c4ccccn4)CC3)ccc21		11.2 µM (active)
COc1ccc(N2CCN(C3CCCN(Cc4ccc(F)cc4)C3)CC2)cc1 (stereo not drawn)		11.2 µM (active)
Cc1nn(C)c(C)c1C(C)NC(=O)c1ccc(OC2CCN(Cc3ccccn3)CC2)cc1 (stereo not drawn)	-41.6	
CCOc1ccccc1N(CC(=O)Nc1ccc(S(=O)(=O)N2CCCC2)cc1)S(C)(=O)=O		12.6 µM (active)
CSc1ccccc1OCc1cc(C(=O)NCCCn2nc(C)cc2C)no1		15.8 µM (active)
O=C(Nc1ccccc1SCC1CSc2nc3ccccc3c(=O)n21)c1cccc(Cl)c1 (stereo not drawn)		11.2 µM (active)
CCCC(=O)N1CCN(c2ccc(NC(=O)c3ccc([N+](=O)[O-])o3)cc2)CC1		7.08 µM (active)
COc1ccc2[nH]c3c(NCCC4=CCCCC4)ncnc3c2c1		5.62 µM (active)
CCCN1CCN(C(=O)C2CCN(S(=O)(=O)c3ccc4c(c3)NC(=O)C(C)S4)CC2)CC1 (stereo not drawn)		12.6 µM (active)
Cc1ccc(CN2CCCCC2C(=O)Nc2ccc(Oc3cccnc3)cc2)o1 (stereo not drawn)		11.2 µM (active)
COc1cccc(/C=C2\SC(=S)N(CCC(=O)N3CCCCC3CCO)C2=O)c1 (stereo not drawn)		10 µM (active)
CCCCNC(=O)c1onc(CSc2ccccc2C)c1C(=O)O	1.08	
CCC1=C/C(=C/c2sc3ccccc3[n+]2CC)CC(C)(C)C1		5.62 µM (active)
Cc1ccc(CNS(=O)(=O)c2ccc(C)s2)cc1	10.8	
Cc1ccc(C)c(-c2cc(C(=O)NNC(=S)NCC(C)C)c3ccccc3n2)c1		14.1 µM (active)
Cc1cc(C)cc(-n2c(N)c(C(=O)Nc3c(C)n(C)n(-c4ccccc4)c3=O)c3nc4ccccc4nc32)c1		4.47 µM (active)
NC1=NC[C@H](Cc2ccc(O)cc2)N1CCc1cccc(F)c1		7.94 µM (active)
O=C(CC1Sc2ccccc2NC1=O)OCc1cc(=O)oc2cc(O)ccc12 (stereo not drawn)		11.2 µM (active)
O=C(Nc1ccc(S(=O)(=O)N2CCOCC2)cc1)c1ccc([N+](=O)[O-])o1		3.16 µM (active)
COC(=O)C1=C(C)N(CC2CC2)C(=NCc2cc(OC)c(OC)c(OC)c2)N[C@H]1c1ccccc1		12.6 µM (active)

SMILES	activity change, negative = inhibition [%]	Potency
C/C=C(\C)C(=O)NCCN1C2=NC[C@H](Cc3ccccc3)N2C[C@H]1Cc1ccc(O)cc1		11.2 µM (active)
O=C(N1CCOCC1)N1c2ccccc2Sc2ccccc21	-18.4	
COc1cc(C(=O)Nc2ccc(S(=O)(=O)Nc3cc(C)on3)cc2)cc(OC)c1OC	3.18	
COc1ccc(-c2c(C(C)=O)c(C)n(C)c2C)cc1		12.6 µM (active)
CCN(CC)Cc1cc2[nH]c3c4ccc(Cl)cc4ncc3c2cc1OC		0.178 µM (active)
CCOC(=O)C(Cc1ccccc1)C(=O)Nc1cccc2ccccc12 (stereo not drawn)		3.98 µM (active)
Cc1ccc(S(=O)(=O)N2CCCCC2C)cc1[N+](=O)[O-] (stereo not drawn)	-20.8	
Nc1nc(CCl)nc(N(c2ccccc2)c2ccccc2)n1		8.91 µM (active)
COc1cccc(N2CC(C(=O)Nc3nnc(SCCC4OCCO4)s3)CC2=O)c1 (stereo not drawn)		12.6 µM (active)
CCCCCn1c(=O)c2ccccc2n2c(CCl)nnc12		10 µM (active)
O=C(c1ccccc1)N1CCCC(c2ccc(Cl)cc2)=N1		15.8 µM (active)
CC(=O)Nc1sc(C)c(C)c1C(=O)OCC(=O)N(CC(C)C)C1CCS(=O)(=O)C1 (stereo not drawn)		12.6 µM (active)
CN(C)c1ccc(NC(=S)NC23CC4CC(CC(C4)C2)C3)cc1		12.6 µM (active)
CCOC(=O)c1c(NC(=O)CSc2c[nH]c3ccccc23)sc2c1CCCC2		14.1 µM (active)
C=CCN1C(=O)[C@@H]2Cc3c([nH]c4ccccc34)C(c3ccc(O)cc3)N2C1=S (stereo partly drawn)		12.6 µM (active)
Cc1ccc(S(=O)(=O)N(Cc2ccccc2)C(C)C)cc1	-11.4	
COc1ccc(NC(=O)c2cc([N+](=O)[O-])ccc2N2CCN(C)CC2)cc1	-7.89	
COCCNC(=O)CCCCCN1C(=O)CCC1=O	-8.65	
CCCCNC(=O)c1onc(CSc2cc(C)ccc2C)c1C(=O)O	-13.3	
Cc1cc(C)n2nc(C(=O)N/N=C/c3c4ccccc4cc4ccccc34)nc2n1		8.91 µM (active)

SMILES	activity change, negative = inhibition [%]	Potency
COc1ccc(-c2oc3ncn(Cc4ccco4)c(=N)c3c2-c2ccc(OC)cc2)cc1		7.94 µM (active)
O=C(CC(c1ccccc1)c1cc(Br)ccc1O)NCCN1CCOCC1 (stereo not drawn)		12.6 µM (active)
Cn1nnnc1Sc1ncnc2scc(-c3ccc[nH]3)c12		12.6 µM (active)
N=c1c2c(n(Cc3ccc(Cl)cc3)c3c1CCC3)CCC2		0.562 µM (active)
CCS(=O)(=O)c1nc(S(=O)(=O)c2ccc(C)cc2)c(N2CCC3(CC2)OCCO3)s1		12.6 µM (active)
COc1ccc(CN2CCN(C(=O)c3ccc(CNS(=O)(=O)c4ccc(C)cc4)cc3)CC2)c(OC)c1OC		12.6 µM (active)
Cn1nnnc1Sc1ncnc2scc(-c3cccc(S(C)(=O)=O)c3)c12		12.6 µM (active)
Cc1oc2c(c1C(=O)N1CCOCC1)C(=O)c1ccccc1C2=O		2 µM (active)
CC(=O)NCCC(=O)Nc1cc(S(=O)(=O)N2CCOCC2)ccc1Oc1ccccc1		11.2 µM (active)
CC1(C)CC(=O)c2sc(NC(=O)CCS(=O)(=O)c3ccccc3)nc2C1	-29.9	
CC[n+]1ccc(/C=C/c2c[nH]c3ccccc23)cc1		0.355 µM (active)
CC(C)N=C(NS(=O)(=O)c1ccccc1)C(Cl)(Cl)Cl		5.01 µM (active)
CCn1c(=O)n(CC)c2cc(N3CCCC3)c(NC(=O)c3ccc(C)cc3)cc21		11.2 µM (active)
COc1ccc([C@@]2(C(C)C)ON(c3ccccc3C(F)(F)F)C2=O)cc1		1.12 µM (active)
COc1ccc(Cl)cc1NC(=O)C1Cc2cc(S(=O)(=O)N3CCCC3)ccc2N1C(C)=O (stereo not drawn)		11.2 µM (active)
COc1ccc2[nH]cc(CCCN3C(=O)c4ccccc4C3=O)c2c1	-25.1	
O=S(=O)(c1ccc(OCC(O)CN2CCN(c3ccc(F)cc3)CC2)cc1)N1CCOCC1 (stereo not drawn)		11.2 µM (active)
O=C(Nc1ccccc1F)c1ccc(CN2CCN(c3ccccc3)CC2)cc1	-34.1	
